# Assays:
# Experiment in all cases: PBM binding z-score (relative to random genomic background probes); higher = stronger binding; sequences stand for … in GC…GCGATTGACAGCGTAGAATGAAGG
# [1] = system: FXR:RXRa (NR concentration 270 nM, RXRa partner concentration 90 nM)
# Summary of the method: (§1)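 Each nuclear receptor dimer, without ligand, was incubated for 1 h on custom Agilent 4×180K protein-binding microarrays. Binding was detected with antibodies against each partner (one per run), and scanned fluorescence was regression-normalized. The binding z-scores are referenced to random human genomic background probes.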
# [2] = system: LXRa:RXRa (NR concentration 270 nM, RXRa partner concentration 90 nM)
# Summary of the method: as §1
# [3] = system: LXRa homodimer (NR concentration 270 nM)
# Summary of the method: as §1
# [4] = system: LXRb:RXRa (NR concentration 270 nM, RXRa partner concentration 90 nM)
# Summary of the method: as §1
# [5] = system: LXRb homodimer (NR concentration 270 nM)
# Summary of the method: as §1
# [6] = system: PPARa:RXRa (NR concentration 270 nM, RXRa partner concentration 90 nM)
# Summary of the method: as §1
# [7] = system: PPARg:RXRa (NR concentration 180 nM, RXRa partner concentration 90 nM)
# Summary of the method: as §1
# [8] = system: PPARg:RXRa 270nM:90nM, anti-RXR (NR concentration 270 nM, RXRa partner concentration 90 nM)
# Summary of the method: as §1
# [9] = system: PPARg:RXRa 30nM:10nM, anti-RXR (NR concentration 30 nM, RXRa partner concentration 10 nM)
# Summary of the method: as §1
# [10] = system: PPARg:RXRa 90nM:30nM, anti-RXR (NR concentration 90 nM, RXRa partner concentration 30 nM)
# Summary of the method: as §1
# [11] = system: PPARg:RXRa DBDmut IVT, anti-RXR (DBD mutation: RXRa K156A/R161A, NR concentration 270 nM, RXRa partner concentration 90 nM)
# Summary of the method: as §1
# [12] = system: PPARg:RXRa IVT, anti-PPARg (NR concentration 270 nM, RXRa partner concentration 90 nM)
# Summary of the method: as §1
# [13] = system: PPARg DBDmut:RXRa IVT, anti-PPARg (DBD mutation: PPARg1 K132A/R137A, NR concentration 270 nM, RXRa partner concentration 90 nM)
# Summary of the method: as §1
# [14] = system: PPARg DBDmut IVT, anti-PPARg (DBD mutation: PPARg1 K132A/R137A, NR concentration 270 nM)
# Summary of the method: as §1
# [15] = system: PPARg homodimer (NR concentration 180 nM)
# Summary of the method: as §1
# [16] = system: PXR:RXRa (NR concentration 270 nM, RXRa partner concentration 90 nM)
# Summary of the method: as §1
# [17] = system: PXR homodimer (NR concentration 270 nM)
# Summary of the method: as §1
# [18] = system: RARa:RXR (NR concentration 270 nM, RXRa partner concentration 90 nM)
# Summary of the method: as §1
# [19] = system: RARa homodimer (NR concentration 270 nM)
# Summary of the method: as §1
# [20] = system: RARb:RXRa (NR concentration 270 nM, RXRa partner concentration 90 nM)
# Summary of the method: as §1
Sequence,PBM binding z-score [1],PBM binding z-score [2],PBM binding z-score [3],PBM binding z-score [4],PBM binding z-score [5],PBM binding z-score [6],PBM binding z-score [7],PBM binding z-score [8],PBM binding z-score [9],PBM binding z-score [10],PBM binding z-score [11],PBM binding z-score [12],PBM binding z-score [13],PBM binding z-score [14],PBM binding z-score [15],PBM binding z-score [16],PBM binding z-score [17],PBM binding z-score [18],PBM binding z-score [19],PBM binding z-score [20]
CAAACTCGGTCAAGGTCAAAGTCGGTTTGTGCCA,5.73,5.09,3.66,3.81,1.02,4.81,4.76,4.8,2.42,3.93,4.82,4.77,1.56,0.439,3.17,4.98,2.66,4.81,1.43,4.49
GCGACTGGGGCATCAGCAGGTTGCCATAACTTAA,-0.664,-0.697,-0.615,-0.443,-1.37,0.348,0.434,0.229,-0.762,-0.301,3.45,2.85,0.246,-0.846,-0.258,-0.58,-0.422,-0.453,-0.648,0.207
GGAACGGGGGCAAAGTTGATAGCATCTGTCGACG,3.75,3.32,0.259,4.64,6.22,5.56,9.31,8.52,9.53,9.94,4.07,6.45,10.3,11.6,2.01,3.21,1.78,3.47,0.888,3.27
ATCTCTAGGTAACAACTTCAGTGAAAGAGAGGAC,0.55,0.485,0.102,0.396,0.978,0.493,0.782,0.618,0.652,0.573,3.07,2.74,1.64,1.45,0.774,0.286,0.641,0.537,0.713,0.586
TCAGACAGGTAAAGGTAACTCAGGTACGCAGTCG,1.07,3.02,0.16,1.79,0.229,1.48,1.11,2.56,4.03,3.14,2.37,0.745,0.618,0.192,0.82,0.892,0.37,1.35,0.782,0.904
AATACAGGGTCACTAGGCCAGAGCAGGTACGAAT,5.98,5.08,0.784,3.77,0.86,5.66,7.53,6.45,3.36,5.53,4.31,5.63,2.36,1.22,2.4,3.16,-0.000752,4.15,0.899,4.16
GCATGTAGATCAAGGTTAAGAAAGACTAAGCTAA,0.0428,0.684,-0.386,0.504,-0.805,1.47,1.33,2,0.418,1.55,1.08,0.797,-0.718,-0.329,-0.173,0.293,-0.179,0.536,-0.356,0.552
AGAATGAGGTTATACGTAGAGCAGGGAAGAAAGT,2.07,1.8,-0.116,1.59,0.336,2.98,1.76,2.08,0.738,1.52,3.85,2.15,1.23,1.06,1.79,1.13,0.781,1.57,0.0508,1.51
GCAACTGGGGCAAAGCAGGTTACCATAAGGTTGG,0.393,0.00585,-0.385,0.511,-0.769,2.06,2.61,2.77,0.156,1.77,5.89,5.52,0.219,-0.357,-0.0265,0.339,-0.607,0.838,-0.392,0.995
TCATATAGGTAATACAGGTGAAAGTGGGCATCTA,1.4,1.27,0.56,1.21,0.302,2.33,2.41,3.18,4.26,3.72,4.07,3.76,0.893,1.47,1.79,1.02,0.455,1.35,1.57,0.826
CCTAGTTGGTCAAGGTCACACACGCTATAGGTAC,4.71,4.18,2.66,3.92,1.23,4.33,3.35,3.96,1.66,3.2,2.68,3.52,0.555,1.3,4.56,4.41,2.97,4.88,4.38,4.17
TTACCAAGGCGAAGGTCGTTGATCCCTCTGTAGA,1.8,1.55,-0.229,1.43,-0.992,2.44,3.98,5.81,3.02,5.86,0.0514,1.72,-0.587,-0.677,1.25,1.16,0.0255,1.26,-0.525,0.787
ATACCAAGGTGATCGTGAGGCCGTTGATACTAAC,0.369,0.246,-0.0793,0.0516,-0.198,0.139,0.361,0.165,0.0132,0.0891,0.533,1.06,0.198,0.471,0.381,0.595,0.275,1.03,-0.0475,0.735
